Compound activity: PubChem BioAssay, NMMLSC
RPL19A TOR yeast: yeast TOR pathway RPL19A-GFP modulation | percent response vs DMSO, % at 10 µM | 330,000 compounds, 0.3% hits | S. cerevisiae RPL19A-GFP strain, flow cytometry, 3 h; active compounds read low | AID 2025;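 active means percent response vs DMSO below 50%; inconclusive means fewer than 70 events counted for the yeast strain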;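 further: median channel GFP fluorescence of the barcoded RPL19A-GFP strain; ratio of sample median GFP to plate DMSO average so 100% = DMSO; lower means less RPL19A-GFP as with rapamycin TOR inhibition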
AGP1 TOR yeast: yeast TOR pathway AGP1-GFP modulation | S. cerevisiae AGP1-GFP multiplex flow cytometry, 3 h; GFP as percent of DMSO wells | GFP response vs DMSO, % at 10 µM | 320,000 compounds, 0.02% hits;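 active means GFP response relative to DMSO above a set limit, near screen average plus 3 SD, cut at about 150% in these data; inconclusive means fewer than 70 cells counted for the yeast strain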;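 further: median GFP channel fluorescence of the gated AGP1 strain per well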
LAP4 TOR yeast: modulators of TOR pathway LAP4-GFP in S. cerevisiae; S. cerevisiae LAP4-GFP multiplex, flow cytometry GFP, 3 h; median GFP as percent of DMSO wells; GFP response vs DMSO, % at 10 µM; AID 2023; 320,000 compounds, 0.34% hits;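 active means GFP response vs DMSO above a set limit, about the screen mean plus 3 SD, cut at about 150% in these data; inconclusive means under 70 cell events counted for the yeast strain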
MEP2 TOR yeast: alters MEP2-GFP fluorescence in TOR pathway yeast screen | 330,000 compounds, 0.51% hits | S. cerevisiae MEP2-GFP strain, flow cytometry GFP, 3 h; 100% = DMSO control level | GFP response vs DMSO, % at 10 µM | AID 2016;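 active means GFP response versus DMSO above a set limit, roughly screen mean plus 3 SD, cut at about 180% in these data; inconclusive means fewer than 70 cells counted for a yeast strain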;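 further: median GFP fluorescence of the barcode-gated MEP2-GFP cells per well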
CIT2-GFP yeast: modulators of TOR pathway CIT2-GFP in S. cerevisiae; S. cerevisiae CIT2-GFP strain, flow cytometry, 3 h; 100 means same as DMSO wells; GFP response vs DMSO, % at 10 µM; 320,000 compounds, 0.065% hits; AID 2029;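 active means GFP response relative to DMSO above a set limit, near the screen mean plus 3 SD, cut at about 150% in these data; inconclusive means Fewer than 70 cells measured for a yeast strain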;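 further: ratio of well median GFP fluorescence to mean of DMSO wells on the plate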
VLA-4 inh: inhibition in a human VLA-4 binding assay. VLA-4 expressing cells, ligand binding flow cytometry. inhibition, % (about 7 µM as worked out from the volumes in the protocol). 330,000 compounds, 0.2% hits. AID 2557; in the data active means inhibition above about 50%
Target sequence (P13612 whole entry, looked up): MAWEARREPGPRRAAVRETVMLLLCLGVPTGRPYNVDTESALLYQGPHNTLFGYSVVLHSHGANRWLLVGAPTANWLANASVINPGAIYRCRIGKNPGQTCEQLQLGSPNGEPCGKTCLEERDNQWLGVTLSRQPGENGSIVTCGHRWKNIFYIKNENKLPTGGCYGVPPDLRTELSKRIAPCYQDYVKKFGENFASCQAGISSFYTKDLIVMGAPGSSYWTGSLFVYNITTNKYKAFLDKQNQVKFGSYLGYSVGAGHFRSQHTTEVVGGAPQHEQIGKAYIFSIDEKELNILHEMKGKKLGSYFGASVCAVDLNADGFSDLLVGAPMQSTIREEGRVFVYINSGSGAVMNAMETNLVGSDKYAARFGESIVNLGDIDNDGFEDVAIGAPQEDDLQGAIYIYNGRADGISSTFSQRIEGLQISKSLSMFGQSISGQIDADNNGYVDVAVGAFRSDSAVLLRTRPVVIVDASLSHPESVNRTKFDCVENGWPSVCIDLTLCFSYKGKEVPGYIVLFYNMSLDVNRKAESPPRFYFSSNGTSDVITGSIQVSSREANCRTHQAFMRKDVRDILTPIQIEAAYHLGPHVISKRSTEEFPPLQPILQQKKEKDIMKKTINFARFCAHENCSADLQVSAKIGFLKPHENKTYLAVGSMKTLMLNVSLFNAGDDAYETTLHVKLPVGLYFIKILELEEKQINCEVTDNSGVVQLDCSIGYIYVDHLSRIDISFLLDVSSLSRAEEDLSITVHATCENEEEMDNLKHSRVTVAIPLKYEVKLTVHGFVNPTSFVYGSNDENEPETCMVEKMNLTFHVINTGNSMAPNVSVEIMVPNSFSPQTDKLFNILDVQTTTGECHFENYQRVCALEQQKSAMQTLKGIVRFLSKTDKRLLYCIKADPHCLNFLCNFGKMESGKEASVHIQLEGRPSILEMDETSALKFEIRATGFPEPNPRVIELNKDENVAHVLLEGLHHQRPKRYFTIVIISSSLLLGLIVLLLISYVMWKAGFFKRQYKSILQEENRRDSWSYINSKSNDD
* = called active by the depositor; [ ] = another dose, or the depositor's remark. Rows were chosen to be rich in hits. Some 1.1% of all compounds tested hit in one or more screens of this group.

`CN(C)/C=C(\C#N)C(=O)N/N=C/c1ccccc1` gave RPL19A TOR yeast 105, AGP1 TOR yeast 107, LAP4 TOR yeast 97, MEP2 TOR yeast 102, CIT2-GFP yeast 105 and VLA-4 inh 2.
For CC(C)c1ccc(C2C3CSCC=C3C(C#N)=C(N)C2(C#N)C#N)cc1 (configuration not stated) the results were RPL19A TOR yeast 96, AGP1 TOR yeast 103, LAP4 TOR yeast 170*, MEP2 TOR yeast 98, CIT2-GFP yeast 98 and VLA-4 inh -25.
`N=c1c(C(=O)NCc2ccco2)cc2c(=O)n3ccccc3nc2n1CC1CCCO1` (configuration not stated) gave RPL19A TOR yeast 27*[may fluoresce violet], AGP1 TOR yeast inconclusive, LAP4 TOR yeast 84, MEP2 TOR yeast 266*[may fluoresce violet], CIT2-GFP yeast inconclusive and VLA-4 inh -6.
Screening O=C(c1ccc(O)cc1)c1ccc(O)cc1O returned RPL19A TOR yeast 102, AGP1 TOR yeast 102, LAP4 TOR yeast 114, MEP2 TOR yeast 99, CIT2-GFP yeast 98 and VLA-4 inh 2.
For CCCCNC(=O)CS(=O)Cc1nc(-c2cccc(C)c2)oc1C (configuration not stated) the results were RPL19A TOR yeast 101, AGP1 TOR yeast 102, LAP4 TOR yeast 101, MEP2 TOR yeast 104, CIT2-GFP yeast 106 and VLA-4 inh -15.
`CCCCn1c(-c2csc3c2CCCC3)n[nH]c1=S` gave RPL19A TOR yeast 96, AGP1 TOR yeast 92, LAP4 TOR yeast 154*, MEP2 TOR yeast 112, CIT2-GFP yeast 77 and VLA-4 inh 4.
`CNc1cc(C)nc(-n2nc(C)cc2C)n1` gave RPL19A TOR yeast 97, AGP1 TOR yeast 104, LAP4 TOR yeast 109, MEP2 TOR yeast 100, CIT2-GFP yeast 108 and VLA-4 inh -13.
CC1CCCCN1S(=O)(=O)c1ccc(S(=O)(=O)N2CCN(C)CC2)cc1 (configuration not stated) was read as RPL19A TOR yeast 53, AGP1 TOR yeast inconclusive, LAP4 TOR yeast 83, MEP2 TOR yeast 210*[may fluoresce violet], CIT2-GFP yeast inconclusive and VLA-4 inh 11.
Screening COc1ccccc1-c1nnc(NC(=O)c2ccc3c(c2)OCO3)s1 returned RPL19A TOR yeast 97, AGP1 TOR yeast 99, LAP4 TOR yeast 124, MEP2 TOR yeast 272*, CIT2-GFP yeast 115 and VLA-4 inh 25.
O=C(Nc1ccccc1)/C(=C/c1ccc(O)cc1)NC(=O)c1ccco1 was read as RPL19A TOR yeast 53, AGP1 TOR yeast inconclusive, LAP4 TOR yeast 101, MEP2 TOR yeast 533*[may fluoresce violet], CIT2-GFP yeast inconclusive and VLA-4 inh 9.
For COCCn1cnc2c1c(=O)n(CC(=O)NC(=O)NC(C)(C)C)c(=O)n2Cc1ccccc1 the results were RPL19A TOR yeast 109, AGP1 TOR yeast 94, LAP4 TOR yeast 91, MEP2 TOR yeast 102, CIT2-GFP yeast 95 and VLA-4 inh -8.
For O=C(Nc1ccc(Cl)cc1)C1CC=CCC1C(=O)OCC(F)(F)C(F)F (configuration not stated) the results were RPL19A TOR yeast 37*[may fluoresce violet], AGP1 TOR yeast 25, LAP4 TOR yeast 118, MEP2 TOR yeast 266*[may fluoresce violet], CIT2-GFP yeast inconclusive and VLA-4 inh 4.
COC(=O)CCC(=O)Nc1c(C)n(C)n(-c2ccccc2)c1=O was read as RPL19A TOR yeast 102, AGP1 TOR yeast 106, LAP4 TOR yeast 105, MEP2 TOR yeast 103, CIT2-GFP yeast 106 and VLA-4 inh -8.
Cc1c(CCC(=O)NC2CC2)c(=O)oc2cc(O)ccc12 was read as RPL19A TOR yeast 98, AGP1 TOR yeast 101, LAP4 TOR yeast 102, MEP2 TOR yeast 104, CIT2-GFP yeast 106 and VLA-4 inh -11.
For O=C(O)Cc1ccc2c(c1)N(S(=O)(=O)c1cccs1)CC(C(=O)O)O2 (configuration not stated) the results were RPL19A TOR yeast 94, AGP1 TOR yeast 120, LAP4 TOR yeast 106, MEP2 TOR yeast 109, CIT2-GFP yeast 161*[may fluoresce green] and VLA-4 inh -8.
O=C(NCc1ccccc1)C(c1ccco1)N(C(=O)c1csnn1)C1CC1 (configuration not stated) was read as RPL19A TOR yeast 97, AGP1 TOR yeast 96, LAP4 TOR yeast 88, MEP2 TOR yeast 100, CIT2-GFP yeast 96 and VLA-4 inh -6.
For COc1ccc(OCCOCCN2CCOCC2)cc1 the results were RPL19A TOR yeast 99, AGP1 TOR yeast 104, LAP4 TOR yeast 95, MEP2 TOR yeast 101, CIT2-GFP yeast 109 and VLA-4 inh -1.
Screening N#C/C(=C\c1ccc([N+](=O)[O-])o1)C(=O)Nc1ccc(F)cc1 returned RPL19A TOR yeast 114, AGP1 TOR yeast 43, LAP4 TOR yeast 323*[may fluoresce violet], MEP2 TOR yeast 823*[may fluoresce violet], CIT2-GFP yeast inconclusive and VLA-4 inh -229.
Screening CC1CCC(N2CCN(C(=O)c3ccccc3F)CC2)CC1 (configuration not stated) returned RPL19A TOR yeast 107, AGP1 TOR yeast 105, LAP4 TOR yeast 97, MEP2 TOR yeast 107, CIT2-GFP yeast 110 and VLA-4 inh 8.
For COc1ccc(CN2CCNC(=O)C2CC(=O)N(C)Cc2nonc2C)c(F)c1 (configuration not stated) the results were RPL19A TOR yeast 95, AGP1 TOR yeast 107, LAP4 TOR yeast 103, MEP2 TOR yeast 95, CIT2-GFP yeast 106 and VLA-4 inh -10.
CN(C)CCCNc1cc(C(C)(C)C)nc2c(-c3ccc(Cl)cc3)cnn12 was read as RPL19A TOR yeast 56, AGP1 TOR yeast 81, LAP4 TOR yeast 186*, MEP2 TOR yeast 151, CIT2-GFP yeast 61 and VLA-4 inh 44.
Screening COC(=O)c1ccccc1NC(=O)c1cc(-c2ccco2)on1 returned RPL19A TOR yeast 52, AGP1 TOR yeast inconclusive, LAP4 TOR yeast 74, MEP2 TOR yeast 214*[may fluoresce violet], CIT2-GFP yeast inconclusive and VLA-4 inh 0.
`CN1C(=O)/C(=C/c2ccc(-c3ccccc3[N+](=O)[O-])o2)SC1=Nc1ccc(Cl)c(C(=O)O)c1` gave RPL19A TOR yeast 41*[may fluoresce violet], AGP1 TOR yeast inconclusive, LAP4 TOR yeast 60, MEP2 TOR yeast 126, CIT2-GFP yeast inconclusive and VLA-4 inh -1.
`Cc1ccc(NC(=O)c2cccc3cccnc23)cc1` gave RPL19A TOR yeast 49*[may fluoresce violet], AGP1 TOR yeast inconclusive, LAP4 TOR yeast 75, MEP2 TOR yeast 603*[may fluoresce violet], CIT2-GFP yeast inconclusive and VLA-4 inh 8.
Screening O=C(O)CCC(=O)NNC(=O)CCC1CCCCC1 returned RPL19A TOR yeast 93, AGP1 TOR yeast 97, LAP4 TOR yeast 99, MEP2 TOR yeast 93, CIT2-GFP yeast 96 and VLA-4 inh 13.
`O=c1cnnc(SCc2ccc([N+](=O)[O-])cc2)[nH]1` gave RPL19A TOR yeast 115, AGP1 TOR yeast 108, LAP4 TOR yeast 121, MEP2 TOR yeast 166, CIT2-GFP yeast 174* and VLA-4 inh -102.
CC1(C#CC[N+]2(C)CCCCC2)CCC2C(O1)c1ccccc1OC2(C)C (configuration not stated) was read as RPL19A TOR yeast 115, AGP1 TOR yeast 118, LAP4 TOR yeast 106, MEP2 TOR yeast 105, CIT2-GFP yeast 103 and VLA-4 inh -4.
